{
  "source": "PubChem BioAssay (NCATS)",
  "key": {"[1]": {"assay": "qHTS Assay for Identification of Small Molecule Antagonists for NFkB Signaling Pathway. (AID 624479);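 also: pathway stimulated with TNF alpha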"}, "[2]": {"biological_target": "Tumor susceptibility gene 101 protein (Homo sapiens) (UniProt Q99816)", "sequence (Q99816 whole entry, looked up, the tested form may be a part)": "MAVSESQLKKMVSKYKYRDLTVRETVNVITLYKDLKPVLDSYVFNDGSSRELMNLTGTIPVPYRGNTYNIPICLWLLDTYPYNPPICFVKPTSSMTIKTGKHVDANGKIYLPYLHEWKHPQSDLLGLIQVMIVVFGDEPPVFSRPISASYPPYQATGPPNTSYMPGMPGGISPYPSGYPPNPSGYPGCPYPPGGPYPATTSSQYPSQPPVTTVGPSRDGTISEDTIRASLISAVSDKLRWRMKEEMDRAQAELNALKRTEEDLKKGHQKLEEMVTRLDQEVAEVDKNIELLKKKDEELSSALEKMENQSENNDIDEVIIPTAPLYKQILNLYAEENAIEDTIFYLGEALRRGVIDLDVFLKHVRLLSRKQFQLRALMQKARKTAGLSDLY", "assay": "qHTS Assay for Iinhibitors of HIV-1 Budding by Blocking the Interaction of PTAP/TSG101: Hit Validation (AID 651600; active = well fitted inhibition curve with a large enough effect; also: nearly all actives have a fitted effect of over 70% in size)", "details": "PTAP peptide/TSG101 UEV interaction, biochemical assay", "summary_of_the_method": "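Tsg101 binding domain 10 uM + FITC-PTAP peptide 50 nM (final), 10 mM HEPES pH 7.5/0.15 M NaCl/0.01% Tween 20/3 mM EDTA/0.1 mM TCEP; 20 min RT; FP read, FITC filters.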"}},
  "note": "Records with an inconclusive call do not appear. Calls of active or inactive are those of the source. Unless noted, calls follow the shape of the full dose curve. Potency is read from the fitted curve at half-maximal effect.",
  "data": [
    {"smiles": "COc1cccc2c1C(=O)c1c(O)c3c(c(O)c1C2=O)C[C@@](O)(C(=O)CO)C[C@@H]3O[C@H]1C[C@H](N)[C@H](O)[C@H](C)O1", "values": [
      {"measurement": "Potency", "setting": "[1]", "value": "6.68 µM (active)"}
    ]},
    {"smiles": "Nc1ccn([C@@H]2O[C@H](CO)[C@@H](O)C2(F)F)c(=O)n1", "values": [
      {"measurement": "Potency", "setting": "[1]", "value": "inactive"}
    ]},
    {"smiles": "COc1cccc2c1C(=O)c1c(O)c3c(c(O)c1C2=O)C[C@@](O)(C(C)=O)C[C@@H]3O[C@H]1C[C@H](N)[C@H](O)[C@H](C)O1", "values": [
      {"measurement": "Potency", "setting": "[2]", "value": "16.3 µM (active)"}
    ]}
  ]
}
